Screens as filed in PubChem.
C2C12 statin = protects C2C12 myotubes from simvastatin toxicity; AID 602340; 330,000 tested, 0.78% active; rescue of ATP level, % at 7.49 µM; ATP luminescence, 48 h; scaled: DMSO 0, geranylgeraniol control 100;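 active = mean ATP rescue above about 67%, or every replicate alone reaching that limit, limit read from the data, passing the limit was not always enough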;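 note: myotubes were challenged with 10 µM simvastatin during compound exposure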
EBV LMP1 NFkB = inhibitors of Epstein-Barr LMP1-induced NF-kappaB reporter | LMP1-induced NF-kappaB luciferase reporter cells, luminescence | inhibition, % at 12.5 µM | 350,000 tested, 0.69% active | AID 504558; in the data active = inhibition above about 41%;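 note: 0% = neutral control wells and 100% = reference inhibitor control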
Wnt bcat act = activates Wnt/beta-catenin signaling in a reporter cell assay. activator, plate reader. activation, % at 9.35 µM. 300,000 tested, 1.2% active. AID 743398; in the data active = activation above about 30%, passing the limit was not always enough;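 note: 0% = neutral control wells and 100% = positive control wells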
TRPM1 prom inh = inhibitors of MITF-driven TRPM1 promoter in melanoma cells; 330,000 tested, 0.83% active; SK-MEL-5 TRPM1 promoter luciferase, 24 h; inhibition, % at 12.5 µM;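 active = mean inhibition across replicates of 60% or more, whatever share of single replicates reaches that level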
esBAF inh = inhibitors of esBAF chromatin remodeling in mouse ES cells; 350,000 tested, 2% active; reporter increase, % at 12.5 µM; AID 602393; Bmi1-luciferase knock-in reporter, 24 h; 100% = twice the neutral-well signal; in the data active = activation above about 40%;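 note: 0% = median of the plate's neutral control wells and 100% = double that signal; a rise in the Bmi1 reporter signal indicates esBAF inhibition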
MITF act = activators of MITF-driven TRPM1 promoter activity in SK-MEL-5 cells; activation, % at 12.5 µM; 300,000 tested, 0.75% active; AID 588334; SK-MEL-5 TRPM1-promoter luciferase, 24 h; % of positive control, neutral wells = 0;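 active = mean activation of at least 80% with every replicate also reaching 80%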;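 note: 0% = neutral control wells and 100% = parthenolide positive control wells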
* hit, by the source's call; ? = inconclusive; nt = no result given; ! = repeats disagree. Only some compounds are listed: those with a hit (about 4% of all), similar ones and a draw of the others.

SMILES	C2C12 statin	EBV LMP1 NFkB	Wnt bcat act	TRPM1 prom inh	esBAF inh	MITF act
C[C@H]1CCC/C=C/C2C[C@H](O)CC2[C@H](O)/C=C/C(=O)O1 (stereo not given in full)	-109	-31	nt	80*	-59	-80
O=C1NC(=O)C(CCc2ccncc2)(Cc2ccc(OCc3ccccc3)cc2)C(=O)N1	nt	-1	-3	-26	nt	-7
C[C@]12CCC3C(C[C@@H](O)[C@H]4C[C@@H](O)CC[C@]34C)C1CC[C@@H]2O (stereo not given in full)	7	3	0	-3	-7	5
COC(=O)[C@H]1[C@H](CO)[C@H]2Cn3c(ccc(-c4ccccc4F)c3=O)[C@@H]1N2Cc1ccccc1	38	nt	nt	nt	-1	nt
COC(=O)C1=C(c2ccc(OC(F)(F)F)cc2)C[C@@H]2CC[C@H]1N2C(=O)NCCOc1ccccc1Cl	8	10	-5	-5	1	1
CN(C)c1ccc(/C=C2/C(=O)NC(=O)N(CCc3ccc(F)cc3)C2=O)cc1	nt	-1	-3	-10	nt	6
CC1(C)CC(=O)C(C2(O)C(=O)NC(=O)NC2=O)=C(O)C1	12	-5	nt	-2	-1	3
CCC(=NCCO)c1c(O)n(-c2ccc(Cl)cc2)c(=O)[nH]c1=O	114*	-18	-1	7	1	-5
CC1=CC2OC3CC4OC(=O)C=CC=CC(=O)OCCC(C)C(O)C(=O)OCC2(CC1)C4(C)C31CO1 (stereo not given)	nt	82*	-26	104*	nt	nt
NC(N)=N/N=C/c1ccc(N(c2ccccc2)c2ccccc2)cc1	-46	4	-2	102*	-16	-101
CC[n+]1c(SC)ccc2cc(OC)ccc21	nt	3	-3	-15	nt	10
Oc1c(Br)c(Br)c(Br)c(Br)c1Br	-3	7	nt	2	0	0
COc1ccccc1CCNC(=O)CCC(=O)N1CC2C[C@@H](C1)Cn1c2cccc1=O	-5	1	-1	-19	46*	19
c1csc(CN2CCNCC2)c1	nt	5	-2	5	nt	-3
O=C(Nc1ccc(OC(=O)N2CCCCC2)cc1)N1CCOCC1	-5	30	-15	66*	-72	-68
C=CCOC(=O)C1=C(C)OC(N)=C(C#N)C12C(=O)N(CN1CCOCC1)c1ccccc12 (stereo not given)	111*	5	nt	-1	-3	3
C[C@H]1CCC[C@@H](O)CCC/C=C/c2cc(O)cc(O)c2C(=O)O1	?	21	nt	10	4	-9
COC(=O)C1=C(c2ccc3ccccc3c2)C[C@@H]2CC[C@H]1N2C(=O)N1CCC(O)CC1	3	85*	nt	14	7	-13
NNCc1ccccc1	9	-1	13	-29	49*!	32
